Results taken from PubChem BioAssay (Tox21).
Values without a mark were called inactive. The source made the active and inactive calls. Calls come from the whole dose curve; as a rule, active = well fitted curve in the direction sought with a large enough effect in the repeat runs; inconclusive = weak or mixed curves; inactive = flat fitted curve, though single readings scatter.

Assay: qHTS assay to test for compound auto fluorescence at 535 nm (green) in HEK293 cells (AID 720680)
Conditions: green autofluorescence 485/535 nm; series mostly up to 91.3 µM
Excerpt: U.S. Tox21 Program National Center for Advancing Translational Sciences [NCATS] NIH Chemical Genomics Center [NCGC] U.S. Environmental Protection Agency [EPA] National Institutes of Environmental Health Sciences [NIEHS] National Toxicology Program [NTP] U.S. Food and Drug Administration [FDA] Tox21 Assay Overview: Compound auto fluorescence often interferes with screening of the compound library against various biological targets and signaling pathways. Some of these compounds may have fluorophoric properties. Such properties may interfere with the assay outputs resulting in false positives and/or negatives. To decrease such complications and ensure the compound activities are relevant in terms of biological response, the Tox21 10K compound library was screened for auto fluorescence. From the fluorophores used as reporter signals in our screening assays, the auto fluorescence equivalencies of compounds against three fluorophores have been evaluated: Triamterene, Fluorescein and Rose Bengal sodium for blue, green and red fluorescence, respectively. The fluorescence intensities were measured using Excitation/Emission wavelengths at 405/460nm, 485/535nm and 540/590nm for blue, green and red labels, respectively. This assay includes the green fluorescence data.
Tox21 Assay Protocol Summary: 2,000 HEK293 cells in 5 uL of culture medium containing 10% dialyzed FBS per well were dispensed into black wall/clear bottom 1536-well plates using a Multidrop Combi Dispenser (Thermo Scientific). The assay plates were incubated for 4-5 hr at 37C to allow cell attachment to the well bottom, followed by the transfer of 23 nL compound or DMSO vehicle by a pintool work station (Kalypsys, San Diego, CA). After the assay plates were incubated overnight at 37C and 5% CO2, fluorescence intensities in the assay plates were measured by an Envision (PerkinElmer, Shelton, CT) plate reader using three labels for measuring blue, green and red fluorescence at […] 460, 535 and 590nm respectively.
% is set by controls: 0 for no effect and ±100 for the full control effect.

Structure (SMILES)	outcome	fluorescence, % of fluorescein
CN1C[C@H]2c3ccccc3Oc3ccc(Cl)cc3[C@@H]2C1	inactive	–
C=C(C)C(=O)OCC	inactive	–
O=[N+]([O-])c1cccc(S(=O)(=O)O)c1	inactive	–
C=CC(=O)OCCOCCOC(=O)C=C	inactive	–
Cc1oc(-c2ccccc2)nc1CCOc1cccc2c1ccn2CCC(=O)O	inactive	–
CC(=O)c1ccc2c(c1)N(CCCN1CCC(CCO)CC1)c1ccccc1S2	–	-0.0765% [at 18.6 µM]
CCCCc1nc2cccnc2n1Cc1ccc(-c2ccccc2-c2nnn[nH]2)cc1	inactive	–
CC1=CC[C@H](C(C)C)C=C1	inactive	–
COc1cc2c(cc1OC)C(C(C(=O)N(CCc1ccc(OC)c(OC)c1OC)CCc1ccc(OC)c(OC)c1OC)c1ccccc1)=NCC2 (stereo not given)	inactive	–
CCCNCC(O)COc1ccccc1C(=O)CCc1ccccc1 (stereo not given)	inactive	–
N=c1ccn2c(n1)O[C@H]1[C@H](O)[C@@H](CO)O[C@H]12	inactive	–
CCOC(=O)C1=C[C@]2(CC)CCCN3CCc4c(n1c1ccccc41)[C@@H]32	inactive	–
C#CCN(C)CCCOc1ccc(Cl)cc1Cl	inactive	–
CN(C)CCN(Cc1ccccc1)c1ccccn1	inactive	–
Cc1ncc(CO)c(C=O)c1O	inactive	–
NCC(=O)O	inactive	–
O=C(OCCc1ccccc1)c1ccccc1	inactive	–
CCCCC(=O)OCC(=O)[C@H]1[C@H](C)C[C@H]2[C@@H]3C[C@H](F)C4=CC(=O)C=C[C@]4(C)[C@@]3(F)[C@@H](O)C[C@@]21C	inactive	–
CCCn1cnc2c1c(=O)n(CCCCC(C)=O)c(=O)n2C	inactive	–
CCCCCCCCCc1ccc(OCCOCCO)cc1	inactive	–

Structure (SMILES)	outcome	fluorescence, % of fluorescein
OCCNCc1ccccc1	inactive	–
C[C@@H](c1ncncc1F)C(O)(Cn1cncn1)c1ccc(F)cc1F (stereo not given in full)	inactive	–
O=C(O)c1ccc(S(=O)(=O)O)cc1C(=O)O	inactive	–
CCc1cc(C2=C(C(=O)O)N(c3ccccc3C(F)(F)F)S(=O)(=O)c3ccccc32)cc2c1OCO2	inactive	–
COC(C)(C)CCO	inactive	–
CCCCCCCCCCCCCCCCOS(=O)(=O)O	inactive	–
COc1cc2nc(N(C)CCCNC(=O)C3CCCO3)nc(N)c2cc1OC (stereo not given)	–	-0.0302% [at 18.6 µM]
CC(C)(CO)[N+](=O)[O-]	inactive	–
C[C@H]1C[C@H]2[C@@H]3CCC4=CC(=O)C=C[C@]4(C)[C@@]3(Cl)[C@@H](O)C[C@]2(C)[C@@]1(O)C(=O)CO	inactive	–
CCCCCCCCCCCCCCOS(=O)(=O)O	inactive	–
O=S(c1cc(Cl)cc(Cl)c1O)c1cc(Cl)cc(Cl)c1O	inactive	–
CCO[Si](CCCCl)(OCC)OCC	inactive	–
CCCCCCCCO[C@@H]1O[C@H](CO)[C@@H](O)[C@H](O)[C@H]1O	inactive	–
CCCCCCCCCCCCCCCCCCOS(=O)(=O)O	inactive	–
C[Si](C)(CCCN)O[Si](C)(C)CCCN	inactive	–
Cc1cccc(C)c1OCC(=O)N[C@@H](Cc1ccccc1)[C@@H](O)C[C@H](Cc1ccccc1)NC(=O)[C@H](C(C)C)N1CCCNC1=O	inactive	–
CN(C)C(=O)NC1(c2ccccc2)CCN(CC[C@@]2(c3ccc(F)c(F)c3)CN(C(=O)c3ccccc3)CCO2)CC1	inactive	–
CC(=O)[O][Al]	inactive	–
O=CC1CC=CCC1 (stereo not given)	inactive	–
CCCCCCCCCCO[C@@H]1O[C@H](CO)[C@@H](O)[C@H](O)[C@H]1O	inactive	–
